Reference: PubChem BioAssay (Tox21)
Records with an inconclusive call do not appear. Where a call stands in place of a potency, no number is given. Unmarked numbers belong to inactive results. Calls of active or inactive are those of the source. Unless noted, calls follow the shape of the dose curve; as a rule, active = well fitted cell-killing curve with a large enough effect in the repeat runs; inconclusive = weak or mixed curves, or effect the other way; inactive = no such curve, though single readings can be large or run the other way.

Molecular target: Vitamin D3 receptor (Homo sapiens) (UniProt P11473)
Sequence (P11473 whole entry, looked up): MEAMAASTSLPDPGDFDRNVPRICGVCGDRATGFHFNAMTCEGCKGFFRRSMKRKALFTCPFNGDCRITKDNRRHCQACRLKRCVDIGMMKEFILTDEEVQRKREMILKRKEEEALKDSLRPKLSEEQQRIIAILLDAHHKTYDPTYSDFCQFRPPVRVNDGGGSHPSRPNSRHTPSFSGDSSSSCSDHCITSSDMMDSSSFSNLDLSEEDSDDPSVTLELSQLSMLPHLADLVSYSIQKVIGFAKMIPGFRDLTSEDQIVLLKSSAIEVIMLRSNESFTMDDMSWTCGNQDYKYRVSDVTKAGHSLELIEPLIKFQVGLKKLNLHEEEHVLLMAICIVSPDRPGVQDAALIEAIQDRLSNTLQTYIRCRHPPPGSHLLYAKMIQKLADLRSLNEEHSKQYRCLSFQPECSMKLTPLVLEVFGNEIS
Test: qHTS assay to identify small molecule agonists of the vitamin D receptor (VDR) signaling pathway (AID 743222; calls by dose curve)
Conditions: HEK293T VDR-UAS-bla, beta-lactamase FRET ratio, 16 h; series mostly up to 63.5 µM
In short: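 Using LiveBLAzer B/G FRET detection, agonism was scored in VDR-bla cells exposed overnight (16 h, 37C) to DMSO-dissolved compounds; substrate incubation was 2 h at room temperature.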

Question: With CC(C)OC(=O)CCCCC(=O)OC(C)C as the compound, how does the outcome read?
Answer: Its outcome is “inactive”.

Question: For CC(=O)Nc1ccc(S(=O)(=O)Nc2ccc([N+](=O)[O-])cc2)cc1, which outcome is on record?
Answer: Its outcome is “inactive”.

Question: With Cc1ccc(S(=O)(=O)O)c(C)c1 as the compound, how does the outcome read?
Answer: The outcome was “inactive”.

Question: With CCCCNc1ccc(C(=O)OCCN(C)C)cc1 as the compound, how does the outcome read?
Answer: Its outcome is “inactive”.

Question: Which outcome does the source give for CC(C)(C)c1nnc(NS(=O)(=O)c2ccc(N)cc2)s1 here?
Answer: The outcome was “inactive”.

Question: Which outcome does the source give for OCCN(CCO)c1cccc(Cl)c1 here?
Answer: Its outcome is “inactive”.

Question: For COc1cc2c(cc1OC)[C@@H]1CC(=O)[C@@H](CC(C)C)CN1CC2, which outcome is on record?
Answer: The outcome was “inactive”.

Question: With O=C(c1ccc(O)cc1)c1ccc(O)c(O)c1O as the compound, how does the outcome read?
Answer: The outcome was “inactive”.

Question: For CCCCNC1CC(C)(C)NC(C)(C)C1, which outcome is on record?
Answer: Its outcome is “inactive”.

Question: With CC(CC=O)CCCC(C)(C)O (stereo not given) as the compound, how does the outcome read?
Answer: The outcome was “inactive”.

Question: For CCCCCCOC(=O)CC, which outcome is on record?
Answer: The outcome was “inactive”.

Question: Which outcome does the source give for O=C(O)CCSSCCC(=O)O here?
Answer: The outcome was “inactive”.

Question: For O=C1CCCC(=O)O1, which outcome is on record?
Answer: The outcome was “inactive”.

Question: For CCCC/C=C\CCCCCCCCCC=O, which outcome is on record?
Answer: The outcome was “inactive”.

Question: Which outcome does the source give for C=C(C)C(=O)OCc1ccccc1 here?
Answer: Its outcome is “inactive”.

Question: Which outcome does the source give for COP(=O)(OC)OC(c1ccc(Cl)cc1)P(=O)(OC)OC (stereo not given) here?
Answer: Its outcome is “inactive”.

Question: With NS(=O)(=O)c1ccc(NC(=O)CCC(=O)O)cc1 as the compound, how does the outcome read?
Answer: Its outcome is “inactive”.

Question: Which outcome does the source give for CCCCN here?
Answer: Its outcome is “inactive”.

Question: With CCCCCCOc1ccccc1C(N)=O as the compound, how does the outcome read?
Answer: Its outcome is “inactive”.

Question: Which outcome does the source give for C=C(C)C(=O)OCCN(CC)CC here?
Answer: Its outcome is “inactive”.

Question: Which outcome does the source give for CCCOC(OCCC)OCCC here?
Answer: Its outcome is “inactive”.

Question: With CCOCCOCCOCC as the compound, how does the outcome read?
Answer: The outcome was “inactive”.

Question: With CCc1ccc(C=O)cc1 as the compound, how does the outcome read?
Answer: The outcome was “inactive”.

Question: For O=C(O)Cc1ccc(Cl)cc1Cl, which outcome is on record?
Answer: The outcome was “inactive”.

Question: With CC(CN)CC(C)(C)CCN (stereo not given) as the compound, how does the outcome read?
Answer: The outcome was “inactive”.

Question: Which outcome does the source give for COC(=O)[C@@H]1[C@H]2C[C@H]3c4[nH]c5ccccc5c4CCN3C[C@@H]2CC[C@@H]1O here?
Answer: The outcome was “inactive”.

Question: With Cc1ccccc1N=O as the compound, how does the outcome read?
Answer: The outcome was “inactive”.

Molecular target: Vitamin D3 receptor (Homo sapiens) (UniProt P11473)
Test: qHTS assay to identify small molecule antagonists of the vitamin D receptor (VDR) signaling pathway (AID 743223; active = well fitted inhibition curve with a large enough effect in the signal ratio in the repeat runs, not every such curve was filed as active; the % refers to the signal ratio)
Conditions: VDR-UAS-bla HEK293T, beta-lactamase FRET ratio, 16 h; series mostly up to 61 µM
In short: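 Fluorescence from LiveBLAzer B/G FRET substrate, read after 2 h at room temperature, reflects beta-lactamase reporter activity in VDR-bla cells treated 16 h at 37C with compounds and agonist 1alpha,25-dihydroxyvitamin D3 (3 nM final).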

Question: With CC(=O)Nc1ccc(S(=O)(=O)Nc2ccc([N+](=O)[O-])cc2)cc1 as the compound, how does the outcome read?
Answer: The outcome was “inactive”.

Question: With Cc1ccc(S(=O)(=O)O)c(C)c1 as the compound, how does the outcome read?
Answer: The outcome was “inactive”.

Question: With COc1ccc2c(c1)C(=O)N(CCc1ccc(S(=O)(=O)NC(=O)NC3CCCCC3)cc1)C(=O)C2(C)C as the compound, how does the outcome read?
Answer: The outcome was “inactive”.

Question: Which outcome does the source give for CC(=O)Nc1cccc(C)c1 here?
Answer: The outcome was “inactive”.

Question: For O=C(c1ccc(O)cc1)c1ccc(O)c(O)c1O, which outcome is on record?
Answer: Its outcome is “inactive”.

Question: For CCCCNC1CC(C)(C)NC(C)(C)C1, which outcome is on record?
Answer: Its outcome is “inactive”.

Question: With O=C(O)CCSSCCC(=O)O as the compound, how does the outcome read?
Answer: Its outcome is “inactive”.

Question: With O=C1CCCC(=O)O1 as the compound, how does the outcome read?
Answer: The outcome was “inactive”.

Question: With CCCC/C=C\CCCCCCCCCC=O as the compound, how does the outcome read?
Answer: The outcome was “inactive”.

Question: Which outcome does the source give for C=C(C)C(=O)OCc1ccccc1 here?
Answer: The outcome was “inactive”.

Question: With COP(=O)(OC)OC(c1ccc(Cl)cc1)P(=O)(OC)OC (stereo not given) as the compound, how does the outcome read?
Answer: Its outcome is “inactive”.

Question: Which outcome does the source give for CCCCCCOc1ccccc1C(N)=O here?
Answer: The outcome was “inactive”.

Question: For C=C(C)C(=O)OCCN(CC)CC, which outcome is on record?
Answer: The outcome was “inactive”.

Question: With CCCOC(OCCC)OCCC as the compound, how does the outcome read?
Answer: The outcome was “inactive”.

Question: With CCOCCOCCOCC as the compound, how does the outcome read?
Answer: Its outcome is “inactive”.

Question: Which outcome does the source give for CCc1ccc(C=O)cc1 here?
Answer: Its outcome is “inactive”.

Question: For COCCOC(=O)C1=C(C)NC(C)=C(C(=O)OC(C)C)C1c1cccc([N+](=O)[O-])c1 (stereo not given), which outcome is on record?
Answer: Its outcome is “inactive”.

Question: For CC(CN)CC(C)(C)CCN (stereo not given), which outcome is on record?
Answer: The outcome was “inactive”.

Question: Which outcome does the source give for NNc1nnc(NN)c2ccccc12 here?
Answer: The outcome was “inactive”.

Question: Which outcome does the source give for COC(=O)[C@@H]1[C@H]2C[C@H]3c4[nH]c5ccccc5c4CCN3C[C@@H]2CC[C@@H]1O here?
Answer: Its outcome is “inactive”.

Question: Which outcome does the source give for Cc1ccccc1N=O here?
Answer: The outcome was “inactive”.

Test system: not listed separately
Test: qHTS assay to identify small molecule agonists of the vitamin D receptor (VDR) signaling pathway - cell viability counter screen (AID 743224); also: nearly all actives have a fitted effect of over 50% in size
Conditions: VDR-bla HEK293T viability, CellTiter-Glo luminescence, 16 h; series mostly up to 62.6 µM
In short: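 Counter screen for cytotoxicity: VDR-bla cells at 2,000 cells/well, 16 h compound exposure, then CellTiter-Glo luminescence after the beta-lactamase measurement.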

Question: Which Potency does the source give for CC(C)OC(=O)CCCCC(=O)OC(C)C here?
Answer: Its Potency is “inactive”.

Question: Which Potency does the source give for CC(=O)Nc1ccc(S(=O)(=O)Nc2ccc([N+](=O)[O-])cc2)cc1 here?
Answer: Its Potency is “inactive”.

Question: Which Potency does the source give for Cc1ccc(S(=O)(=O)O)c(C)c1 here?
Answer: Its Potency is “inactive”.

Question: Which Potency does the source give for CCCCNc1ccc(C(=O)OCCN(C)C)cc1 here?
Answer: Its Potency is “inactive”.

Question: Which Potency does the source give for COc1ccc2c(c1)C(=O)N(CCc1ccc(S(=O)(=O)NC(=O)NC3CCCCC3)cc1)C(=O)C2(C)C here?
Answer: The Potency was “inactive”.

Question: For CCN(C)C(=O)Oc1cccc([C@H](C)N(C)C)c1, which Potency is on record?
Answer: Its Potency is “inactive”.

Question: With CC(C)CCCCOC(=O)c1ccccc1C(=O)OCCCCC(C)C as the compound, how does the Potency read?
Answer: The Potency was “inactive”.

Question: With C=C(C)C(=O)OCC(C)(C)COC(=O)C(=C)C as the compound, how does the Potency read?
Answer: Its Potency is “inactive”.

Question: For CC(=O)Nc1cccc(C)c1, which Potency is on record?
Answer: The Potency was “inactive”.

Question: For CC(C)(C)c1nnc(NS(=O)(=O)c2ccc(N)cc2)s1, which Potency is on record?
Answer: Its Potency is “inactive”.

Question: For OCCN(CCO)c1cccc(Cl)c1, which Potency is on record?
Answer: Its Potency is “inactive”.

Question: Which Potency does the source give for COc1cc2c(cc1OC)[C@@H]1CC(=O)[C@@H](CC(C)C)CN1CC2 here?
Answer: Its Potency is “inactive”.

Question: For O=C(c1ccc(O)cc1)c1ccc(O)c(O)c1O, which Potency is on record?
Answer: Its Potency is “inactive”.

Question: Which Potency does the source give for CCCCNC1CC(C)(C)NC(C)(C)C1 here?
Answer: The Potency was “inactive”.

Question: With CCO[Si](CCCS)(OCC)OCC as the compound, how does the Potency read?
Answer: The Potency was “inactive”.

Question: For CCCCCCOC(=O)CC, which Potency is on record?
Answer: The Potency was “inactive”.

Question: Which Potency does the source give for O=C(O)CCSSCCC(=O)O here?
Answer: The Potency was “inactive”.

Question: For O=C1CCCC(=O)O1, which Potency is on record?
Answer: The Potency was “inactive”.

Question: Which Potency does the source give for CCCCCOC(=O)CCC here?
Answer: The Potency was “inactive”.

Question: With CCCC/C=C\CCCCCCCCCC=O as the compound, how does the Potency read?
Answer: The Potency was “inactive”.

Question: Which Potency does the source give for CCOC(=O)c1ccc(OC(=O)CCCCCN=C(N)N)cc1 here?
Answer: The Potency was “inactive”.

Question: With C=C(C)C(=O)OCc1ccccc1 as the compound, how does the Potency read?
Answer: The Potency was “inactive”.

Question: For COP(=O)(OC)OC(c1ccc(Cl)cc1)P(=O)(OC)OC (stereo not given), which Potency is on record?
Answer: Its Potency is “inactive”.

Question: With NS(=O)(=O)c1ccc(NC(=O)CCC(=O)O)cc1 as the compound, how does the Potency read?
Answer: Its Potency is “inactive”.

Question: For CCCCN, which Potency is on record?
Answer: The Potency was “inactive”.

Question: For CCCCCCOc1ccccc1C(N)=O, which Potency is on record?
Answer: The Potency was “inactive”.

Question: Which Potency does the source give for C=C(C)C(=O)OCCN(CC)CC here?
Answer: The Potency was “inactive”.

Question: Which Potency does the source give for CCCOC(OCCC)OCCC here?
Answer: The Potency was “inactive”.

Question: For CCOCCOCCOCC, which Potency is on record?
Answer: Its Potency is “inactive”.

Question: For CCc1ccc(C=O)cc1, which Potency is on record?
Answer: The Potency was “inactive”.

Question: With C[Si](C)=O as the compound, how does the activity change, negative = cytotoxicity read?
Answer: Its activity change, negative = cytotoxicity is 2.87% [at 5.95 µM].

Question: Which Potency does the source give for COCCOC(=O)C1=C(C)NC(C)=C(C(=O)OC(C)C)C1c1cccc([N+](=O)[O-])c1 (stereo not given) here?
Answer: The Potency was “inactive”.

Question: With O=C(O)Cc1ccc(Cl)cc1Cl as the compound, how does the Potency read?
Answer: The Potency was “inactive”.

Question: With CC(CN)CC(C)(C)CCN (stereo not given) as the compound, how does the Potency read?
Answer: Its Potency is “inactive”.

Question: With NNc1nnc(NN)c2ccccc12 as the compound, how does the Potency read?
Answer: The Potency was “inactive”.

Question: Which Potency does the source give for COC(=O)[C@@H]1[C@H]2C[C@H]3c4[nH]c5ccccc5c4CCN3C[C@@H]2CC[C@@H]1O here?
Answer: Its Potency is “inactive”.

Question: Which Potency does the source give for Cc1ccccc1N=O here?
Answer: Its Potency is “inactive”.
